Results filed as inconclusive are left out. Active and inactive are the calls of the source. The call rests on the fitted dose curve; in most records, active means well fitted curve in the direction sought with a large enough effect; inconclusive means small, poorly fitted or top-dose-only effect, or another doubt; inactive means no such curve, though single readings can be large; an effect the other way counts as inactive or inconclusive.
Experiments:
[1] = MultiTox-Fluor Cytotoxicity Assay - LYMP1-003 - Dead Cells (AID 961); conditions: LYMP1-003 lymphoblastoid cells, dead-cell protease fluorescence; series mostly up to 92.2 µM; further: nearly all actives have a fitted effect of over 70% in size
Procedure, shortened: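 LYMP1-003 human lymphoblastoid cells (2500/well) exposed to compound 16 h at 37 C in complete medium; dead-cell protease read with bis-AAF-R110 fluorescence (Ex/Em 485/520) after 60 min at room temperature. Normalized to DMSO and 15 uM tetraoctylammonium bromide; AC50 from Hill fit.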

[2] = Cell Viability - LYMP1-003 - Assay at 24 hr (AID 963); conditions: LYMP1-003 lymphoblastoid cell viability; series mostly up to 92.2 µM
Procedure, shortened: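 CellTiter-Glo luminescence (intracellular ATP) read after 24 hr, 37 C compound exposure of 2500 LYMP1-003 human lymphoblastoid cells/well in complete medium; qHTS concentration series; AC50 via standard Hill equation.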

[3] = Cell Viability - LYMP1-003 - Assay at 40 hr (AID 964); conditions: LYMP1-003 lymphoblastoid viability; series mostly up to 92.2 µM; further: nearly all actives have a fitted effect of over 60% in size
Procedure, shortened: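 LYMP1-003 lymphoblastoid cells, 2500/well; 5 hr preincubation, 40 hr compound exposure, 37 C; CellTiter-Glo 30 min RT; luminescence; Hill-fit AC50. Positive control tetraoctylammonium bromide.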

[4] = Cell Viability - LYMP2-003 (AID 965); conditions: LYMP2-003 lymphoblastoid cell viability; series mostly up to 92.2 µM;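 further: cells exposed to compounds for 24 h before reading; nearly all actives have a fitted effect of over 50% in size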
Procedure, shortened: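 Human lymphoblastoid cells (2500/well) were pre-incubated 5 hr at 37 C, then exposed to compounds over a concentration range for 24 hr at 37 C. Intracellular ATP was read by CellTiter-Glo luminescence; AC50 came from Hill-equation fits.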

[5] = Cell Viability - LYMP2-004 (AID 966); conditions: LYMP2-004 lymphoblastoid cell viability, qHTS; series mostly up to 92.2 µM; further: nearly all actives have a fitted effect of over 65% in size
Procedure, shortened: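 Luminescent ATP read-out (CellTiter-Glo, 30 min RT) after 24 hr compound exposure at 37 C; 2500 lymphoblastoid cells/well, complete medium. Decrease in ATP = cytotoxicity; AC50 from standard Hill model.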

[6] = Cell Viability - LYMP2-005 (AID 967); conditions: LYMP2-005 lymphoblastoid cell viability; series mostly up to 92.2 µM
Procedure, shortened: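 CellTiter-Glo luminescence (cellular ATP) read-out; LYMP2-005 lymphoblastoid cells, 2500/well, 5 h pre-incubation, then 24 h compound exposure at 37 C in complete medium. Tetraoctylammonium bromide positive control; AC50 by standard Hill fit.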

[7] = Cell Viability - LYMP2-009 (AID 968); conditions: LYMP2-009 lymphoblastoid cell viability; series mostly up to 92.2 µM; further: nearly all actives have a fitted effect of over 55% in size
[8] = Cell Viability - LYMP2-011 (AID 969); conditions: LYMP2-011 lymphoblastoid cells viability; series mostly up to 92.2 µM; further: nearly all actives have a fitted effect of over 60% in size
Procedure, shortened: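 Luminescent ATP read-out (CellTiter-Glo, 30 min RT) after 24 hr compound exposure at 37 C in human lymphoblastoid cells, 2500 cells/well. Decreasing ATP indicates cytotoxicity; AC50 from standard Hill fit.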

[9] = Cell Viability - LYMP2-013 (AID 970); conditions: LYMP2-013 lymphoblastoid cells viability; series mostly up to 92.2 µM; further: nearly all actives have a fitted effect of over 55% in size
Procedure, shortened: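 CellTiter-Glo luminescence (cellular ATP) read after 30 min at RT. Cells: human lymphoblastoid line, 2500/well, 24 hr compound exposure at 37 C. Tetraoctylammonium bromide positive control; AC50 via standard Hill fit of qHTS titrations.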

Measured: outcome

CC(=O)O[C@@H]1CC(C)=C2[C@H]1[C@H](C)CC[C@H]2/C=C(\C)C(=O)O
inactive: all assays above

Cc1ccc(N)cc1O
inactive: all assays above

— PubChem BioAssay (NCATS)
